Most compounds without a hit are left out; they make up all but 12% or so of the library.
JMJD2A Tudor inh: qHTS Assay for Inhibitors of JMJD2A-Tudor Domain. Lysine-specific demethylase 4A (Homo sapiens), O75164. AlphaScreen JMJD2A-Tudor / H3K4me3 peptide binding. Potency, µM (highest dose often 114 µM), for inactives: at the highest dose activity change, negative = inhibition, actives largely listed as inhibitors. 390,000 compounds, 4.4% hits. AID 504339, 2011; note: % is set by controls: 0 for no effect and ±100 for the full control effect; nearly all actives have a fitted effect of over 50% in size
Sfp PPTase inh: qHTS Assay for Inhibitors of Bacillus subtilis Sfp phosphopantetheinyl transferase (PPTase); 4'-phosphopantetheinyl transferase ffp (Bacillus subtilis), Q9F4F7; Biochemical Sfp PPTase activity, qHTS; Potency, µM, without a hit: largest response in the series, negative = inhibition, actives largely listed as inhibitors; 310,000 compounds, 3.5% hits; AID 1490, 2009;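 note: the enzyme is Sfp with the accession as filed and its product quenches rhodamine fluorescence; 0% = enzyme reaction without inhibitor and -100% = no enzyme wells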
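Step 1, compound plus 15 nM Sfp-PPTase, 15 min, room temperature. Step 2, add rhodamine-CoA (5 uM) and BHQ-2-YbbR (12.5 uM). Step 3, read 525/598 nm fluorescence at 0 and 30 min.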
G9a inh: qHTS Assay for Inhibitors of Histone Lysine Methyltransferase G9a; Histone-lysine N-methyltransferase EHMT2 (Homo sapiens), Q96KQ7; G9a H3K9 monomethylation, AlphaScreen, 2 h; Potency, µM (doses to about 102 µM), inactives show at the top dose activity, negative = inhibition, actives largely listed as inhibitors; 350,000 compounds, 8.8% hits; AID 504332, 2011; note: % is set by controls: 0 for no effect and ±100 for the full control effect; nearly all actives have a fitted effect of over 75% in size
Target sequence (Q96KQ7 913-1193 limits assumed): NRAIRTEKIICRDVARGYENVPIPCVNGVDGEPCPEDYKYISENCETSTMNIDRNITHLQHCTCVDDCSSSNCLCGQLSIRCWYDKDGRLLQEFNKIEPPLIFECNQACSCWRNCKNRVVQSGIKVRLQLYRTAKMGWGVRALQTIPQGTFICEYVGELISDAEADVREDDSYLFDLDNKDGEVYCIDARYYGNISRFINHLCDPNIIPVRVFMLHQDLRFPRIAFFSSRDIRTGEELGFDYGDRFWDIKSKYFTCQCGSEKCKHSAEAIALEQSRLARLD
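AlphaScreen read-out: biotin-H3K9 peptide (500 nM) methylation by 20 nM enzyme with 20 uM SAM, 2 h at room temperature after 15 min compound preincubation; anti-monomethyl H3K9 antibody plus donor/acceptor beads, 10 min dark.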
BAZ2B block: qHTS Assay for Inhibitors of BAZ2B; 360,000 compounds, 4.4% hits; Potency, µM (top dose mostly 114 µM), without a hit: at the highest dose activity change, negative = inhibition, actives largely listed as inhibitors; AlphaScreen BAZ2B-H3K14Ac peptide displacement; AID 504333, 2011; note: % is set by controls: 0 for no effect and ±100 for the full control effect; nearly all actives have a fitted effect of over 60% in size
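In this displacement format the biotinylated H3(5-23) peptide acetylated at Lys14 serves as ligand at 50 nM, with BAZ2B at 50 nM in PBS pH 7.4 containing 0.01% Tween-20. Donor and acceptor beads are 10 ug/mL final.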
HP1b binding inh: HTS for Inhibitors of HP1-beta Chromodomain Interactions with Methylated Histone Tails; Chromobox protein homolog 1 (Homo sapiens), P83916; AlphaScreen HP1-beta / biotin-H3K9me3 peptide binding; Potency, µM (highest dose often 114 µM), inactives show at the top dose activity change, negative = inhibition, actives largely listed as inhibitors; 390,000 compounds, 0.56% hits; note: nearly all actives have a fitted effect of over 70% in size
Target sequence (P83916 whole entry, looked up): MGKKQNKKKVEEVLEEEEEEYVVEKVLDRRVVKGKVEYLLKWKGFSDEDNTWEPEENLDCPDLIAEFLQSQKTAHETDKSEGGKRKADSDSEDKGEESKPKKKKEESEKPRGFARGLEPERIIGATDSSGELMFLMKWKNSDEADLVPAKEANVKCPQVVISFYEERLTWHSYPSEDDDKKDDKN
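HP1-beta protein (50 nM final) preincubated 30 min at room temperature with biotinylated H3(1-18)K9me3 peptide (50 nM) in PBS pH 7.4, 0.01% Tween-20, then compound added for 30 min. AlphaScreen streptavidin donor/nickel chelate acceptor beads (10 ug/mL final), 30 min dark, luminescence read.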
The depositor's hits bear a star; ? = inconclusive; nt = no result shown; [ ] = dose if it differs, or a comment. Calls come from the whole dose curve; as a rule, active = well fitted curve in the direction sought with a large enough effect; inconclusive = small, poorly fitted or top-dose-only effect, or another doubt; inactive = no such curve, though single readings can be large; an effect the other way counts as inactive or inconclusive. Potency is the fitted concentration of half-maximal effect.

SMILES	JMJD2A Tudor inh	Sfp PPTase inh	G9a inh	BAZ2B block	HP1b binding inh
CC1(C)Cc2c(C#N)c(N)sc(=S)c2CO1	?	44.7µM*	7.94µM*	?	-1.3%
CC(C)(C)c1ccc(OCCC(=O)OCC(=O)NC2CC2)cc1	9.5%	nt	23.1%[12.7 µM]	-2.4%	27.9%
CCN1C(=O)/C(=C2/C=CC=CN2C)SC1=S	-23.8%	?	?	?	?
CCOc1cc(-c2ccc(OC(=O)c3ccc(OC)cc3)c(OC)c2)cc(=O)c2c(C)oc(C)c12	?	nt	15.8µM*	?	-7.5%
Cn1c(=O)n(C)c2cc(N3CCOCC3)c(NS(=O)(=O)c3cccc(C#N)c3)cc21	50.1µM*	nt	6.31µM*	22.4µM*	?
CCc1ccccc1Nc1nc(N)nc(CSc2nnnn2C)n1	-6.9%	18.6%	2.9%	?	35.4%
CCOc1ccc(NCc2cc3c(C(C)(C)C)nn(-c4ccccc4)c3[nH]c2=O)cc1	50.1µM*	27.3%	39.8µM*	22.4µM*	?
CCOc1ccc(NC(=O)NCc2ccccn2)cc1	-10.9%	5.0%	nt	-9.1%	51.6%
Cc1cccc(NC(=S)N2CCN(c3ccccc3F)CC2)c1C	-16.6%	2.7%	nt	?	29.2%
O=C(CSc1nnc(Nc2ccccc2F)s1)c1cc2ccccc2o1	-31.7%	-16.9%	7.94µM*	-11.4%	?
O=c1[nH]c2cc3c(cc2cc1C(c1nnnn1Cc1ccccc1)N1CCCCCC1)OCCO3 (stereo not given)	-5.4%	-22.2%	14.1µM*	9.3%	25.8%
COc1ccc(-n2c(Cc3cccn3C)nnc2SCC(=O)N2CCOCC2)cc1	-25.0%	1.6%	70.8µM*	-5.7%	27.4%
CC(=O)NC1=NC(=O)/C(=C/c2cc(C)n(-c3cccc(C(=O)O)c3)c2C)S1	?	39.8µM*	20µM*	15.8µM*	?
COc1ccccc1C(=O)N/C(=C/c1ccco1)C(=O)Nc1cccc(C(=O)O)c1	79.4µM*	50.1µM*	?	?	3.5%
CCOc1ccc(-c2cc(OC(=O)c3ccc(OC)cc3)c3c(C)oc(C)c3c(=O)c2)cc1	-29.9%	nt	?	-32.1%	17.1%
Cc1cc(Br)ccc1NC(=O)CN1C(=O)C2CC=CCC2C1=O (stereo not given)	?	nt	0.794µM*	-9.2%	6.9%
Cc1cc(Cl)cc(Cl)c1OCCOCCN(C)C	6.31µM*	-20.5%	11.2µM*	?	?
CC(=O)CSc1nc2c(c(=O)[nH]c(=O)n2C)n1Cc1cccc(Br)c1	-21.9%	44.7µM*	22.4µM*	-3.5%	-7.6%
CC1CCN(C(=O)CSc2nc3c(c(=O)n2C)SCC3)CC1	-8.0%	5.8%	25.0%	-14.9%	28.4%
CCOc1ccccc1CN1CCc2nc(Nc3ccccc3)ncc2C1	?	nt	-0.4%[59 µM]	?	7.6%
Cc1cccc(N(Cc2cc3ccccc3[nH]c2=O)S(C)(=O)=O)c1	-20.3%	56.2µM*	-43.2%	-3.5%	15.3%
Cc1onc(C(=O)Nc2sc3c(c2C(N)=O)CCCC3)c1[N+](=O)[O-]	?	25.1µM*	nt	?	?
Cc1ccc(Cn2nnc3c(=O)[nH]c(C4CCN(S(=O)(=O)Cc5ccccc5)CC4)nc32)cc1	-19.6%	-6.7%	19.1%	0.6%	26.2%
CN(C)c1ccc(NC(=O)COC(=O)c2cc(Cl)ccc2[N+](=O)[O-])cc1	25.1µM*	0.1%	6.31µM*	35.5µM*	50.1µM*
CN(C)c1cccc(C(=O)OCC(=O)N(C)c2ccccc2)c1	?	-9.4%	-14.9%	?	-23.2%
COc1cc(OC)cc(C(=O)NCCSc2c[nH]c3ccccc23)c1	-30.8%	6.9%	44.7µM*	-27.6%	3.4%
C=CCn1c(-c2cccc(OC)c2)n[nH]c1=S	11.2µM*	0.5%	7.08µM*	6.5%	3.4%
O=C(c1cc(-c2cccc(Cl)c2)on1)N1CCCCCC1	39.7%	-21.8%	18.3%	25.6%	65.3%
CCc1ccccc1NC(=O)C1CCCN(c2ncccn2)C1 (stereo not given)	-18.6%	-1.1%	17.1%	7.9%	9.0%
